The source of these data is PubChem BioAssay AID652068 (The Scripps Research Institute Molecular Screening Center, 2013).

Hit rate of the full screen: of about 4,300 compounds, about 4,000 (93%) were called active. So high a share suggests a set chosen from earlier hits. A selection follows. Values without a mark were called inactive.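 Rule for the calls: active = inhibition above its plate's cutoff, the mean test-well inhibition plus 3 SD (cut at about 4.8% in these data); inactive = the rest.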

The nature of this assay: DNA CAG/GTC dye complex inhibitors – biochemical, fluorescence, TO-PRO-1 dye, d(CAG) DNA oligo, counter-screen for rCAG RNA repeat binder project (AID 652068).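 Note: 0% = DNA dye mix with DMSO and 100% = 100 µM mitoxantrone; hits displace the dye from DNA and so lower well fluorescence.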 The note with it: d(CAG) DNA oligo TO-PRO-1 dye displacement, at 3 µM, active compounds read high.
In the case of `O=C1NC(=O)N(c2ccccc2)C(=O)/C1=C/c1ccc([N+](=O)[O-])s1`, the inhibition is 25.7% (active). With `O=C1NC(=O)N(Cc2ccco2)C(=O)/C1=C\c1ccc(-c2ccc(F)cc2)o1` the figure was 13.1% (active); with `COc1ccc(N2C(=O)/C(=C/c3ccco3)C(=O)NC2=S)cc1`, 61.4% (active); with `CC/C(=N\NC(=O)c1ccccc1O)c1c(O)n(Cc2ccccc2)c(=O)[nH]c1=O`, 36.7% (active). With `COc1ccc2c(c1)[C@@]13CCCCC1[C@@H](C2)NCC3` (some centres not stated) the figure was -5.51%; with `O=C1CC(=O)N(Cc2ccccc2)C(=O)N1CCCCCCN1C(=O)CC(=O)N(Cc2ccccc2)C1=O`, 22.6% (active); with `COc1cccc(N2C(=O)NC(=O)/C(=C\c3ccc([N+](=O)[O-])s3)C2=O)c1`, 19.4% (active).

In general, inhibition refers to the change of the read-out against control, counted positive when it falls.
